# Results as given in the supplement of paper PMC11006884.
# The full data set covers some 6,500 targets. This sample favours those with a hit. About 2% of all pairs of compound and target were hits. Values without a mark were called inactive.
# Compound: COC(=O)C#Cc1ccccc1 [methyl 3-phenylpropiolate]
# Test: log2 ratio of iodoacetamide-alkyne labeling of the cysteine site, DMSO over compound (competition); higher = stronger covalent engagement of the cysteine by the compound, active = 1 or more
# Settings: 500 µM; treatment time 1 h; system: HEK293T cell lysate
# Outline: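 HEK293T lysate (2 mg/mL) was incubated with electrophile (500 µM) or vehicle for 1 h at ambient temperature and then with iodoacetamide alkyne for 1 h. Labelled proteins were clicked to sCIP-TMT reagents, pooled, digested, enriched on streptavidin and measured by Orbitrap Eclipse LC-MS/MS with FAIMS, with FragPipe quantification. The per-cysteine log2 competition ratio is mean control-channel reporter intensity over mean compound-channel reporter intensity. Across three replicates with duplicate channels, cysteines quantified in only one replicate were excluded.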
# Sequence of UniProt O15381 (O15381 whole entry, looked up): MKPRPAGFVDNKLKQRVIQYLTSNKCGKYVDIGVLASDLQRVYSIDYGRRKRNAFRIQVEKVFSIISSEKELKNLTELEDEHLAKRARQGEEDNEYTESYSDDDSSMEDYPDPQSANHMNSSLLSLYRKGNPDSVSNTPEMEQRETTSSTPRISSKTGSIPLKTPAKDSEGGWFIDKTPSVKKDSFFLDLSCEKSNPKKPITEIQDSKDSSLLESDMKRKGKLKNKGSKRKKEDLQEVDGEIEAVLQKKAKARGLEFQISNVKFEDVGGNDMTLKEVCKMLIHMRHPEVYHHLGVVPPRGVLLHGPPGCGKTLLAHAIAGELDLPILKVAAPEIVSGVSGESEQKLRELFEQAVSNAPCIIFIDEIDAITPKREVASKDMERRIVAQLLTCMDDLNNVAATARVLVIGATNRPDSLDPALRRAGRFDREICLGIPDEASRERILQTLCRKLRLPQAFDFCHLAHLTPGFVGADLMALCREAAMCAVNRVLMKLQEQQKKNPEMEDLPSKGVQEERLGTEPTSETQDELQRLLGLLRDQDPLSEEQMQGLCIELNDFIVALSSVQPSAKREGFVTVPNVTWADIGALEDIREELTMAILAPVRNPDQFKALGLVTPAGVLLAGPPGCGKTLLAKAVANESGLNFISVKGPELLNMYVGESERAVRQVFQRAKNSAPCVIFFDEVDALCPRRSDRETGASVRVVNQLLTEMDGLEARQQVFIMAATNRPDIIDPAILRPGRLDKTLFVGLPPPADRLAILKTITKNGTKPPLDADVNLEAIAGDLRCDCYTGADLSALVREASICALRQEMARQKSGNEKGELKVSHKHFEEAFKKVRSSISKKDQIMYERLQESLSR
# Sequence of UniProt O43583 (O43583 whole entry, looked up): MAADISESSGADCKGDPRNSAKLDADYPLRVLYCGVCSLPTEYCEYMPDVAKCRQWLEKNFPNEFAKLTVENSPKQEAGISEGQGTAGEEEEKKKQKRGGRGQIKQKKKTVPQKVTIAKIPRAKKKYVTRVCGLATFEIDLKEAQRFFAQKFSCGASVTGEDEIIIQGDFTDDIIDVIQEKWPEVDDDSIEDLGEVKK
# Sequence of UniProt O94885 (O94885 whole entry, looked up): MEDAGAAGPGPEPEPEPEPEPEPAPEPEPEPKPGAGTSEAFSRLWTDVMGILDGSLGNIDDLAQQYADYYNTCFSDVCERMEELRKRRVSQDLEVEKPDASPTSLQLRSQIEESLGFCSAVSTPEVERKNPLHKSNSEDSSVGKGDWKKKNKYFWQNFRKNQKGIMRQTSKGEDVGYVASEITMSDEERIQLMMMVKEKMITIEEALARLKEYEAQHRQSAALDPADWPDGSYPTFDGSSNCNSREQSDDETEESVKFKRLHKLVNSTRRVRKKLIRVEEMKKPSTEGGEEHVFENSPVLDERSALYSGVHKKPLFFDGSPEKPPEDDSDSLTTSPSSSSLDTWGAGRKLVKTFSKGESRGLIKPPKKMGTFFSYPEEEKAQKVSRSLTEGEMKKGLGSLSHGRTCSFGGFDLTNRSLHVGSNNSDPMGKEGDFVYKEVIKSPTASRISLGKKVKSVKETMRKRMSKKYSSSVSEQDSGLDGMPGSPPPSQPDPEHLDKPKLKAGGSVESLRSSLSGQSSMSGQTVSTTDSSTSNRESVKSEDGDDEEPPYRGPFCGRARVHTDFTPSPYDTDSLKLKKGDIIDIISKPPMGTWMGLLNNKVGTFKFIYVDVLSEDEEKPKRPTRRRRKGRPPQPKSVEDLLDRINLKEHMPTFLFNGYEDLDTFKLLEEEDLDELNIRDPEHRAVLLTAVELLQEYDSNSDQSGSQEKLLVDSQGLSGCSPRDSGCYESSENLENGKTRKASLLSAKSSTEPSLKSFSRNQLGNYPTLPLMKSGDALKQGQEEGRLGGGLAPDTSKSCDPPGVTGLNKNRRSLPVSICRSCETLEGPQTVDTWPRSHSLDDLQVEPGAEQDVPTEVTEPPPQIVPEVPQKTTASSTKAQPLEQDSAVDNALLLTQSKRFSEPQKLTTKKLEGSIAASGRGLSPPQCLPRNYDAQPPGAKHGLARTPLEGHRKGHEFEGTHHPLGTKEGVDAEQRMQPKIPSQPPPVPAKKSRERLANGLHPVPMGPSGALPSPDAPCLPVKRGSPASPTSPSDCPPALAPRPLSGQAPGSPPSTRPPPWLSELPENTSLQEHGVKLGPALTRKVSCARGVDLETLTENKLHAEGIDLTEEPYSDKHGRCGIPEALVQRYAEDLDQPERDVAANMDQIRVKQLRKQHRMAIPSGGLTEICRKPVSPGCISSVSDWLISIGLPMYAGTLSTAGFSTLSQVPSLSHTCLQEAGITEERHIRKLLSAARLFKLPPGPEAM
# Sequence of UniProt O00411 (O00411 whole entry, looked up): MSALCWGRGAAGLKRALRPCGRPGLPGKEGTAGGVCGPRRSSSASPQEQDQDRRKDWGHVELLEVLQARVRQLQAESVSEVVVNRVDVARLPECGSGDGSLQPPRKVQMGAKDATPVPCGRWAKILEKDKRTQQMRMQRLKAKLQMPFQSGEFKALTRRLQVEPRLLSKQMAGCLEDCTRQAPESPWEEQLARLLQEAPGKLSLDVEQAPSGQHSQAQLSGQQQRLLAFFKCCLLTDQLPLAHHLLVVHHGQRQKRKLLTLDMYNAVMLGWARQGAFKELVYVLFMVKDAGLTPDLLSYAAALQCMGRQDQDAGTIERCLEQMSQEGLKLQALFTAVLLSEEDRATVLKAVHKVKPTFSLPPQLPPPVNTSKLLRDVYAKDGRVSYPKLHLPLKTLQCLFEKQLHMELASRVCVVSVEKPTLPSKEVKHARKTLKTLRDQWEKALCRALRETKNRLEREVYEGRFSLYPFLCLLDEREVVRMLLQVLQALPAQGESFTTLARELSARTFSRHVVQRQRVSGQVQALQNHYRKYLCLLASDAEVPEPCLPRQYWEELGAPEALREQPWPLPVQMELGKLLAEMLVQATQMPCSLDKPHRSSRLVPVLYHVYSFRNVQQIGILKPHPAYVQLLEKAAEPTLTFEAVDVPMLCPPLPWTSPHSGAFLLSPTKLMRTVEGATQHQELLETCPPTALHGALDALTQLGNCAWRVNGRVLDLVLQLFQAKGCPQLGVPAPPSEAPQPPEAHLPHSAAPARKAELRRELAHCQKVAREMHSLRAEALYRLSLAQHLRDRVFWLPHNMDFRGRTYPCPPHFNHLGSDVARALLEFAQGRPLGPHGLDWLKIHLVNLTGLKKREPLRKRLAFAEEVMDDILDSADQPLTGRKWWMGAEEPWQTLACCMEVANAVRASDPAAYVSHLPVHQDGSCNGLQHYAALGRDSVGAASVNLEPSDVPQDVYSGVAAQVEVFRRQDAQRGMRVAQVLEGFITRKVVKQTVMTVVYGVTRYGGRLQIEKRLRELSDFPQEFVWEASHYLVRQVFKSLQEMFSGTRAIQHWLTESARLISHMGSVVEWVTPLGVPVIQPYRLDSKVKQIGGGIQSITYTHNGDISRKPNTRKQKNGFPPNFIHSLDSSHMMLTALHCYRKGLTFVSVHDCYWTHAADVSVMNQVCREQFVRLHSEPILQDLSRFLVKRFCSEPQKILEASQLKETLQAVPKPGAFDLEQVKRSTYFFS
# Sequence of UniProt O43719 (O43719 whole entry, looked up): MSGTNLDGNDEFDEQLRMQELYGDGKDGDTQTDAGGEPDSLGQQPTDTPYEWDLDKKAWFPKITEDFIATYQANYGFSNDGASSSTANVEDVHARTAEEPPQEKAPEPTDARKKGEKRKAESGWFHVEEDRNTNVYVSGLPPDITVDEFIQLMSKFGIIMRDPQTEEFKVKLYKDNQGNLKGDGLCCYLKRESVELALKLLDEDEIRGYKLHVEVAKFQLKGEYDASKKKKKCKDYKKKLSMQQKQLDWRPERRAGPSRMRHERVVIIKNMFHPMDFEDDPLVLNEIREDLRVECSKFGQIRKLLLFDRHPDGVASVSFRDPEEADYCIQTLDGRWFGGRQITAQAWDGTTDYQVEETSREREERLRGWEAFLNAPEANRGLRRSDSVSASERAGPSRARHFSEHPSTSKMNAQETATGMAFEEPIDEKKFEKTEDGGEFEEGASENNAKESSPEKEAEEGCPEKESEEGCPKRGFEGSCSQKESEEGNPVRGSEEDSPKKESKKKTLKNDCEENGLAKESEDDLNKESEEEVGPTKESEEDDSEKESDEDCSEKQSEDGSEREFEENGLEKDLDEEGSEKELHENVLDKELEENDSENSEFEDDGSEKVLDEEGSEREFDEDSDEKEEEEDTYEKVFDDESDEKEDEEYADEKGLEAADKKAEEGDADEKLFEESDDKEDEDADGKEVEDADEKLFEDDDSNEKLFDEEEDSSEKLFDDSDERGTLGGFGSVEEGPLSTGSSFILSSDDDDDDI
# Sequence of UniProt O00471 (O00471 whole entry, looked up): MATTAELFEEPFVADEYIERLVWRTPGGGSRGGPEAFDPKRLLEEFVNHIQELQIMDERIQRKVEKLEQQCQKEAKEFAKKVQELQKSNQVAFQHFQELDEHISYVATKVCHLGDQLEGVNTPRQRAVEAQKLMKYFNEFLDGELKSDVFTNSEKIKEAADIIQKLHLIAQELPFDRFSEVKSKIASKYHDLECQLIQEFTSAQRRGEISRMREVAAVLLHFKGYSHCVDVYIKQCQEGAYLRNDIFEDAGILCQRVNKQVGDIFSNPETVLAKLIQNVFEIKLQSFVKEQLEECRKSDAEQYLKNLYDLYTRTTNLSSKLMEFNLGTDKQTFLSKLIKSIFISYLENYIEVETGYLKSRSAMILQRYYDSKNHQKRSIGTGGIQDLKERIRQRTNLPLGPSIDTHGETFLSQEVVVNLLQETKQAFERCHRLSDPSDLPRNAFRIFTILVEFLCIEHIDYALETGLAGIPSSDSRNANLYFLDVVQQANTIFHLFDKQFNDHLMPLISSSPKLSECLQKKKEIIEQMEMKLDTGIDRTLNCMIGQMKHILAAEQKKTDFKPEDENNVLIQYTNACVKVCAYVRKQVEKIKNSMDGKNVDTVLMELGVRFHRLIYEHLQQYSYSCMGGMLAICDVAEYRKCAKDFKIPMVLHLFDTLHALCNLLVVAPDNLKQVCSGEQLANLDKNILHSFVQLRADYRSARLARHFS
row,Target,log2 ratio of iodoacetamide-alkyne labeling
1,PGP C297 (UniProt A6NDG6),1.17 (active)
2,DENR C13 (UniProt O43583),0.235
3,SASH1 C406 (UniProt O94885),1.19 (active)
4,UniProt O43598_C26,0.038
5,HTATSF1 C462 (UniProt O43719),1.14 (active)
6,FLNB C2556 (UniProt O75369),0.079
7,FLNB C660 (UniProt O75369),0.476
8,EXOC5 C111 (UniProt O00471),0.297
9,ANKRD17 C58 (UniProt O75179),1.35 (active)
10,NVL C626 (UniProt O15381),0.651
11,IPO5 C750 (UniProt O00410),0.168
12,POLRMT C925 (UniProt O00411),-0.0567
13,SF3B1 C1035 (UniProt O75533),0.375
14,XPO1 C164 (UniProt O14980),-0.00596
15,EIF3D C196 (UniProt O15371),0.719
16,UniProt O94822_C498,0.086
17,UniProt O75153_C1196,0.492
